The source made the active and inactive calls. Unless noted, no rule for the calls is given here.
Legend:
[1] = tested on: XIP peptide (Xip251-270) binding; experiment: small-molecule binders of XIP peptide, primary screen, biochemical, small-molecule microarray, fluorescence 635/667 nm, 0.1 µg/mL protein (AID 1182); details: fluorescent protein binding, 635 nm, higher = more signal, called active from +8 up or from −8 down
XIP peptide (Xip251-270) = experiment: small-molecule binders of XIP peptide, primary screen, biochemical, small-molecule microarray, fluorescence 635/667 nm, 0.5 µg/mL protein (AID 1183); details: small-molecule microarray binding, fluorescence 635 nm; higher = more signal
[2] = Plasmodium falciparum growth inhibition, primary screen, strain 3D7, DAPI fluorescence, 100 nL (AID 1184);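 also: parasites grown inside human red blood cells in medium with human serum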; details: P. falciparum 3D7 growth, 3 d, higher = more signal
[3] = molecular target: Homeobox protein Hox-A13 (Mus musculus) (UniProt Q62424); experiment: inhibitors of HoxA13-DNA binding, primary screen, biochemical, fluorescence polarization, labeled oligonucleotide (AID 1185); details: 15 min, higher = more signal, called active from +8 up or from −8 down
[4] = inhibitors of hydroxyurea-induced Chk1 phosphorylation, primary screen, imaging, HeLa, phospho-Chk1 antibody, percent positive cells (AID 1186); details: hydroxyurea-induced phospho-Chk1 immunofluorescence imaging, higher = more signal
[5] = inhibitors of hydroxyurea-induced Chk1 phosphorylation, primary screen, imaging, HeLa, phospho-Chk1 nuclear intensity (AID 1187); details: hydroxyurea-induced phospho-Chk1 immunofluorescence imaging, higher = more signal

Homeobox protein Hox-A13 (Mus musculus), sequence (Q62424 whole entry, looked up): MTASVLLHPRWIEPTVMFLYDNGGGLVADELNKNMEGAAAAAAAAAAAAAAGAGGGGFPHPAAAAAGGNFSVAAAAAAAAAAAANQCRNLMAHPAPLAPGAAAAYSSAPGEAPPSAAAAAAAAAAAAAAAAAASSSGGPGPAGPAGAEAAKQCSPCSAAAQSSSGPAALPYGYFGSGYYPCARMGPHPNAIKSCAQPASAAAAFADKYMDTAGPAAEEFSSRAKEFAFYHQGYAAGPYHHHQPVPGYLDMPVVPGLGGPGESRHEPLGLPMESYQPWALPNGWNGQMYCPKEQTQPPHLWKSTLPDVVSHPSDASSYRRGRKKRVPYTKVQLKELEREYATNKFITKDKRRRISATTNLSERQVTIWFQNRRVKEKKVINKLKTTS

| SMILES | composite z-score [1] | composite z-score (XIP peptide (Xip251-270)) | z-score [2] | z-score [3] | z-score [4] | z-score [5] |
| --- | --- | --- | --- | --- | --- | --- |
| CC(C)=CCCC(C)=CC(O)C1C=CC2C(=O)NC(=O)C2N1Nc1ccc(Cl)cc1Cl (configuration not stated) | 0.323 (inactive) | 0.171 | 0.812 | -3.59 (inactive) | 1.39 (inactive) | 0.848 (inactive) |
| N#Cc1ccc(C(O)C2C=CC3C(=O)NC(=O)C3N2Nc2ccc(Cl)cc2Cl)cc1 (configuration not stated) | 1.42 (inactive) | 0.0653 | 0.684 | -5.63 (inactive) | 0.731 (inactive) | 0.688 (inactive) |
| CCOC(=O)C1=CC[C@@H](c2ccc(OC)cc2)N(S(=O)(=O)c2ccc(C)cc2)[C@H]1c1ccc(C)cc1 | 0.3 (inactive) | 0.44 | 0.869 | -0.57 (inactive) | -0.0113 (inactive) | -0.5 (inactive) |
| COCCOC(=O)N1C(=O)[C@@]2(c3cc(C#CCCO)ccc31)[C@H](c1ccc(OCCO)cc1)N1[C@H](c3ccccc3)[C@H](c3ccccc3)OC(=O)[C@H]1[C@@H]2C(=O)N1CCCCCCC1 | 0.788 (inactive) | 0.614 | -2.1 | -4.34 (inactive) | 0.197 (inactive) | 0.476 (inactive) |
| [N-]=[N+]=NCc1ccccc1[C@@H]1OC(c2ccc(OCCCO)cc2)=N[C@]1(Cc1ccccc1N=[N+]=[N-])C(=O)NCC(O)CO (some centres not stated) | 1.45 (inactive) | 0.5 | -2.31 | -2.19 (inactive) | -0.168 (inactive) | 0.0749 (inactive) |
| C=CCNC(=O)[C@H]1[C@@H]2C(=O)O[C@@H](c3ccccc3)[C@@H](c3ccccc3)N2[C@@H](c2ccc(OCCO)cc2)[C@]12C(=O)Nc1ccc(C#CC3(O)CCCCCC3)cc12 | 0.38 (inactive) | 0.821 | -2.09 | -1.83 (inactive) | 0.541 (inactive) | 1.15 (inactive) |
| CN(C)C(=O)[C@]1(Cc2ccccc2)N=C(c2ccc(OCCCO)cc2)O[C@@H]1c1ccccc1CN=[N+]=[N-] | 0.245 (inactive) | 0.764 | -2.6 | -4.47 (inactive) | 0.0164 (inactive) | 0.304 (inactive) |
| CC(C)OC(=O)CC(=O)CC(O)c1cccc([N+](=O)[O-])c1 (configuration not stated) | 0.52 (inactive) | 0.089 | -0.165 | -0.516 (inactive) | -0.242 (inactive) | -0.299 (inactive) |
| CC(C)(C)N1CC=CC23O[C@@H]4/C=C\CCCOC(=O)C4[C@H]2C(=O)N(CCCCCO)[C@@H]3C1=O (some centres not stated) | 0.176 (inactive) | -1.03 | 1.91 | -4.34 (inactive) | 0.395 (inactive) | 0.144 (inactive) |
| CC(C)N1C(=O)C[C@@](C(=O)NCCN2CCOCC2)(c2ccc([N+](=O)[O-])cc2)[C@H]1c1ccc(CO)cc1 | 0.534 (inactive) | 0.634 | 0.289 | -2.52 (inactive) | 0.159 (inactive) | 0.451 (inactive) |
| CN1C(=O)C2C(C3CC3)C=C3CN(Cc4cccc(Cl)c4)[C@@H]([C@@H](O)Cc4ccccc4)C3C2C1=O (some centres not stated) | 0.163 (inactive) | 0.74 | -0.185 | -4.6 (inactive) | -1.34 (inactive) | -2.37 (inactive) |
| [N-]=[N+]=Nc1ccccc1[C@H]1OC(c2ccc(OCCCO)cc2)=N[C@@]1(Cc1ccccc1)C(=O)NCC(O)CO (some centres not stated) | 0.448 (inactive) | 0.536 | -1.84 | -4.34 (inactive) | 0.0068 (inactive) | 0.251 (inactive) |
| CC(C)(C)N1CC=CC23O[C@@H]4/C=C\CCCOC(=O)C4[C@H]2C(=O)N(CCCO)[C@@H]3C1=O (some centres not stated) | -0.12 (inactive) | -0.774 | 0.426 | -5.57 (inactive) | -0.0351 (inactive) | 0.0939 (inactive) |
| COC(=O)C[C@H]1O[C@@]2(C[C@@H]1[Si](C)(C)C)C(=O)N(C)c1ccccc12 | -0.227 (inactive) | -0.186 | 0.357 | -0.91 (inactive) | -0.597 (inactive) | -0.0422 (inactive) |
| COC(=O)[C@@]1(Cc2ccc(OC)cc2)[C@H]2c3cc(C(=O)N4CCCC4)n(Cc4ccc(C(F)(F)F)nc4)c3C[C@H]2CN1C(=O)c1ccccc1 | 0.143 (inactive) | -0.39 | -1.5 | -5.12 (inactive) | 0.664 (inactive) | 0.712 (inactive) |
| C[C@@H]1ON(c2ccccc2)[C@H](c2ccccc2)[C@H]1C(=O)O | -0.117 (inactive) | 0.0627 | -0.413 | -0.711 (inactive) | 0.0099 (inactive) | 0.203 (inactive) |
| O=C(NCc1ccccc1)[C@@H]1c2ccccc2C(=O)N(Cc2cc(C(F)(F)F)cc(C(F)(F)F)c2)[C@H]1c1ccc(CO)cc1 | 0.722 (inactive) | 0.221 | -1.2 | -3.95 (inactive) | -0.0537 (inactive) | -0.101 (inactive) |
| CO[C@H]1O[C@H](CO)[C@@H](OC(=O)Nc2ccc3c(c2)OCO3)[C@H](OC(=O)Nc2ccccc2-c2ccccc2)[C@H]1OC(=O)Nc1ccccc1-c1ccccc1 | 0.667 (inactive) | 0.873 | -1.92 | -3.15 (inactive) | 0.0165 (inactive) | 0.444 (inactive) |
| O=C(NC1CC1)[C@@H]1c2ccccc2C(=O)N(Cc2ccc(OC(F)(F)F)cc2)[C@H]1c1ccc(CO)cc1 | 2.46 (inactive) | 0.0303 | 0.599 | -3.51 (inactive) | -0.453 (inactive) | -0.577 (inactive) |
| CN(C)CCCNC(=O)[C@@H]1c2ccccc2C(=O)N(Cc2ccccc2C(F)(F)F)[C@H]1c1ccc(CO)cc1 | -0.638 (inactive) | 0.0067 | -0.944 | -2.62 (inactive) | -0.316 (inactive) | -0.164 (inactive) |
| COCCOC(=O)N1C(=O)[C@@]2(c3cc(C#CCC(C(=O)OC)C(=O)OC)ccc31)[C@H](c1ccc(O)cc1)N1[C@H](c3ccccc3)[C@H](c3ccccc3)OC(=O)[C@H]1[C@@H]2C(=O)Nc1nc2ccccc2s1 | 1.49 (inactive) | 0.853 | -1.43 | -2.2 (inactive) | 0.03 (inactive) | 0.0087 (inactive) |
| CN1C(=O)[C@@H]2[C@@H](CC(COc3ccccc3)=C3[C@@H](CCc4ccccc4)OB(O)C[C@@H]32)C1=O | 0.106 (inactive) | 0.774 | 1.52 | -6.67 (inactive) | 0.556 (inactive) | 0.768 (inactive) |
| CCCNC(=O)[C@@]1(Sc2ccc(C)cc2)CC(=O)N(Cc2ccccc2Cl)[C@@H]1c1ccc(CO)cc1I | 0.263 (inactive) | 0.157 | -0.0495 | -2.99 (inactive) | 0.242 (inactive) | 0.677 (inactive) |
| CC(C)(C)OC(=O)CC[C@@]1(C(=O)NCCN2CCOCC2)N=C(c2ccc(OCCCO)cc2)O[C@@H]1c1ccccc1CN=[N+]=[N-] | 0.158 (inactive) | 0.729 | -0.41 | -4.93 (inactive) | -0.0412 (inactive) | -0.301 (inactive) |
| COc1ccc([Si](C)(C)[C@@H]2[C@@H](CC(=O)N3Cc4ccccc4C[C@H]3CO)O[C@]3(C(=O)N(Cc4ccc(N5CCOC5=O)cc4)c4ccccc43)[C@H]2C)cc1 | 2.28 (inactive) | 0.83 | -1.82 | -1.43 (inactive) | -0.262 (inactive) | -0.106 (inactive) |
| COCCCNC(=O)[C@@]1(CCC(=O)OC(C)(C)C)COC(c2ccc(OCCCO)cc2)=N1 | 0.192 (inactive) | 0.732 | -0.547 | -5.74 (inactive) | -0.0385 (inactive) | 0.304 (inactive) |
| COCCCNC(=O)[C@@]1(CCS(=O)(=O)c2ccccc2)COC(c2ccc(OCCCO)cc2)=N1 | 1.85 (inactive) | -0.227 | 0.264 | -4.7 (inactive) | 0.103 (inactive) | 0.103 (inactive) |
